smiles,measurement,setting,value
COc1cc(N2CCN(C)CC2)ccc1Nc1ncc2c(n1)N(C)c1ccccc1C(=O)N2 [XMD8-87],Kinases covered,PTK6,PTK6
CCCc1cc(N2CCCN(C)CC2)nc2sc3c(N)ncnc3c12 [BI00604564],Kinases covered,RIOK2,RIOK2
Cc1cc(NC(=O)c2cccc(NC(=O)/C=C/CN(C)C)c2)ccc1Nc1nccc(-c2cccnc2)n1 [JNK-IN-7],Kinases covered,RIOK2,RIOK2
CC1=C(C(=O)Nc2ccc3[nH]ncc3c2)C(c2ccc(Cl)c(Cl)c2)CC(=O)N1 (stereo not shown) [GSK299115A],Kinases covered,ROCK1,ROCK1
CCn1c(-c2nonc2N)nc2cncc(C(=O)N3CC[C@H](N)C3)c21.Cl [SB-772077-B],Kinases covered,ROCK2,ROCK2
CCn1c(-c2nonc2N)nc2cncc(CNC3CCNCC3)c21 [SB-747651A],Kinases covered,ROCK2,ROCK2
COc1cc(Nc2cnc(C#N)c(O[C@H](C)CN(C)C)n2)ncc1-c1cnn(C)c1 [CCT244747],Kinases covered,RPS6KA1,RPS6KA1
